Rows were chosen to be rich in hits. Some 3% of all compounds tested hit in one or more screens of this group.
HIF-2a block: inhibitors of HIF-2a; 786-0 RCC cells HIF-2a reporter, luciferase luminescence, overnight; inhibition, % at 18.8 µM; hit rate 0.72% among 360,000; AID 624352;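 active = inhibition of the luminescence signal of 40% or more relative to plate controls, in a single-dose primary screen at 18.75 µM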
TRPM1 prom inh: MITF TRPM1 promoter inhibition in SK-MEL-5 cells. inhibition, % at 12.5 µM. SK-MEL-5 TRPM1 promoter luciferase, 24 h. hit rate 0.83% among 330,000. AID 488899;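 active = mean inhibition across replicates of 60% or more, whatever share of single replicates reaches that level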
ABHD5 PLIN5 PPI: ABHD5-PLIN5 protein interaction inhibition | Split G. princeps luciferase complementation, luminescence, 4 h | inhibition, % at 4 µM | hit rate 0.78% among 360,000 | AID 602281;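 active = inhibition above the mean inhibition across every tested compound plus 3 SD, cut at about 22% in these data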;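 note: 0% = DMSO only wells and the 100% control is not disclosed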
Target sequence (Q00G26 whole entry, looked up): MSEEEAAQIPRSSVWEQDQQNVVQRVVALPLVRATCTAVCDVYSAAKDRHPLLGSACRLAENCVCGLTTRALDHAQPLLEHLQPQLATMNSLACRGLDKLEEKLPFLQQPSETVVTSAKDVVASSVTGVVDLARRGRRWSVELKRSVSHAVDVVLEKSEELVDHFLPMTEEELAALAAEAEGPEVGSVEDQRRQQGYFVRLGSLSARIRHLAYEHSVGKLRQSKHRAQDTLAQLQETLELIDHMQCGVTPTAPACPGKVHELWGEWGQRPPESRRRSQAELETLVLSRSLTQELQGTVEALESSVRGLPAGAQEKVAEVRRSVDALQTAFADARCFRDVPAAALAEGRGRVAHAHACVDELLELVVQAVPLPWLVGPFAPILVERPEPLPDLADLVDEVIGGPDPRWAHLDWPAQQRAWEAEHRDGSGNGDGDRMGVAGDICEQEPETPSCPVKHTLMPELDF
Target sequence (Q8WTS1 whole entry, looked up): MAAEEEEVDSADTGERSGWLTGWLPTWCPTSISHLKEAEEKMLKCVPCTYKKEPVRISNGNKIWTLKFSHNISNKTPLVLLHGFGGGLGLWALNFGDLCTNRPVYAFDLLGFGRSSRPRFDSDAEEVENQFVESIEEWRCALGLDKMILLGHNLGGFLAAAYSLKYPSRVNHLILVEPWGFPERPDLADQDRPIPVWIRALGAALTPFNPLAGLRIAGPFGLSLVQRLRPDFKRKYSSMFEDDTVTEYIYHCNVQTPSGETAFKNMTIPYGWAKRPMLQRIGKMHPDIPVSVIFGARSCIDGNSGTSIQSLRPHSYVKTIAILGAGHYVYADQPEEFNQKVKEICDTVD
CF NFkB inh: inhibitors of cystic fibrosis induced NF-kB. AID 588850. inhibition, % at 5 µM. KKLEB NF-kB-GFP reporter, PAF-induced, GFP fluorescence overnight. hit rate 0.86% among 360,000;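 active = at least 50% inhibition at 5 µM, scaled per plate between neutral and stimulator controls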;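 note: PAF is a Pseudomonas aeruginosa culture filtrate used as stimulus; plate controls were PAF-stimulated DMSO wells for no effect and unstimulated DMSO wells for full effect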
KKLEB tox: reduces viability of KKLEB cystic fibrosis airway cells; KKLEB CF airway cells viability, ATPlite luminescence, overnight; active compounds read low; cells stimulated with P. aeruginosa culture filtrate; activity change (cytotoxicity), % at 5 µM; hit rate 0.36% among 360,000;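 active = corrected activity change at or below -50% at 5 µM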
Peg3 promoter: inhibitors of Peg3 promoter; HeLa PEG-Prom luciferase reporter, luminescence, overnight; AID 588405; inhibition, % at 20 µM; hit rate 1.7% among 360,000;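 active = inhibition of at least 50% at 20 µM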
Starred values were filed as active, the others as inactive; nt = not tested or not shown.

SMILES	HIF-2a block	TRPM1 prom inh	ABHD5 PLIN5 PPI	CF NFkB inh	KKLEB tox	Peg3 promoter
COc1cc(C(=O)N2CCN(S(=O)(=O)c3ccc(C)cc3C)CC2)ccc1OCC(=O)N1CCOCC1	12	1	-5	30	-5	19
CCOCCn1ccc2c(OCC(=O)Nc3ccc(OC)cc3OC)cccc2c1=O	15	1	2	10	-10	52*
O=C(CNC(=S)N(Cc1ccccc1)Cc1ccccc1F)NCc1ccc(Cl)cc1	5	-7	-1	16	3	52*
O=C(CSc1nnc(-c2cccnc2)n1Cc1ccco1)c1ccc(Br)cc1	3	12	2	6	-10	11
O=C1c2cc(F)ccc2-n2c1nc1ccccc1c2=O	-30	98*	-5	83*	-27	8
O=c1cc(N=Nc2ccc(Cl)cc2)[nH]c(=O)[nH]1	14	0	-20	68*	-7	111*
COc1ccc(NC(=O)/C(C#N)=C\c2ccc(N3CCOCC3)o2)cc1	-237	-60	13	-100	-7	-225
Brc1ccc2ncnc(Nc3ccc(N4CCOCC4)cc3)c2c1	5	11	-2	67*	2	3
CC1CCCC(C)N1CCCNC(=O)c1cc2c(s1)-c1ccccc1OC2 (stereo unspecified)	-8	61*	3	10	-23	79*
NC(=O)c1cccc2ccccc12	15	-6	0	-7	-3	20
CCc1noc(C)c1C(=O)OCC(=O)c1ccc(NC(C)=O)cc1F	4	9	-5	-8	1	6
COc1ccc(C2CC(c3ccc4ccccc4c3)=NN2C(=O)CN2CCC(C(N)=O)CC2)cc1 (stereo unspecified)	-227	-79	10	10	-12	-162
Cn1nc(C(C)(C)C)cc1C(=O)Sc1cccc(Br)c1	11	-4	-2	-14	-1	8
Cc1cc(C)n(C(C)CNS(=O)(=O)c2ccc(C)c(C)c2)n1 (stereo unspecified)	1	0	-3	-7	-1	10
O=C(N/N=C/c1cc(Cl)ccc1O)c1ccc(Br)cc1	-44	40	-5	57*	-31	45
Cc1c(NC(=O)c2ccc3c4c(cccc24)CC3)c(=O)n(-c2ccccc2)n1C	-8	-4	-10	-5	4	9
Cc1ccc(C(=O)N/C(=C/c2ccc(-c3ccc([N+](=O)[O-])cc3)o2)C(=O)NCCCN(C)C)cc1	-8	15	16	-1	-10	109*
O=[N+]([O-])c1ccc(O)c2ncccc12	2	45	-3	-18	4	41
CCCCN(CC)CCNC(=O)c1cc2c(-c3ccc(Cl)cc3)nn(C)c2s1	31	68*	21	-5	-2	103*
COc1cc(NC(=O)C2=C(N3CCOCC3)/C(=C\c3ccc(Cl)cc3Cl)CC2)cc(OC)c1OC	19	6	4	50	-65*	24
O=C(c1ccc(Cl)c(S(=O)(=O)N2CCc3ccccc32)c1)N1CCN(c2ccccc2O)CC1	11	39	-3	-4	-14	69*
S=C(Nc1cccnc1)Nc1cccc2cnccc12	-28	8	-12	-9	2	-19
CC1CCN(C(=O)CCCC(=O)N2CCC(C)CC2)CC1	3	-5	2	-29	22	11
CCN1C(N(C)CCc2cccs2)=N[C@@H](c2ccccc2)C(C(=O)OC)=C1C	7	11	-3	-24	-12	-5
O=C1CCc2cc(S(=O)(=O)NC3CCCCC3)ccc2N1	8	-8	7	-13	-2	103*
SMILES	HIF-2a block	TRPM1 prom inh	ABHD5 PLIN5 PPI	CF NFkB inh	KKLEB tox	Peg3 promoter
O=C(CCCN1C(=O)C(=Cc2ccc3c(c2)OCO3)SC1=S)Nc1ccc(C(=O)O)c(O)c1	51*	nt	16	-30	10	-5
c1cc2c(c(CC3CO3)c1CC1CO1)OCCOCCOCCOCCO2 (stereo unspecified)	8	nt	-8	-9	-3	-5
Nc1nc2ccc(OC(F)(F)F)cc2s1	-184	-36	-10	12	-56*	-169
CCNc1ccc(Br)cc(C(=O)/C=C/c2ccc(Cl)cc2)c1=O	3	27	27*	1	-11	33
COc1cccc(Nc2nc(C(N)C(C)C)cs2)n1 (stereo unspecified)	2	nt	4	11	-4	6
COc1ccccc1CNc1nc(Nc2cccc(-c3cnco3)c2)c2sccc2n1	-7	nt	8	22	-16	91*
COc1cc([C@@H]2C[C@H]3CN(c4ccccc4)C(=O)[C@]34CCCN24)cc(OC)c1OC	6	8	1	1	8	87*
Cc1ccc2[nH]c(CN3CCC(CO)(CC4CCCCO4)CC3)c(C)c2c1 (stereo unspecified)	-11	8	0	12	1	16
COc1ccc(CCNC(=O)CN(c2cc([N+](=O)[O-])ccc2OC)S(C)(=O)=O)cc1OC	16	-7	-1	7	-8	11
O=C1c2ccccc2C(=O)C1c1ccc2ccccc2n1	-25	60	3	-185	-68*	53*
CC(C)c1ccc2c(c1)CCC1C(C)(CN)CCCC21C (stereo unspecified)	-2	98*	-1	13	-13	109*
COC(=O)c1ccc(C(=O)N2CCCC(N3CCN(c4ccc(F)cc4)CC3)C2)nc1 (stereo unspecified)	-5	1	-5	-20	13	1
COc1ccc(Cl)cc1N1CCN(CCNC(=O)Nc2ccccc2C)CC1	29	0	20	-2	-13	51*
